Out of some 330,000 compounds screened, about 4,600 (1.4%) were called active. Many of the other results were omitted from the sample, so actives are more common in it than they were. Values without a mark were called inactive.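 Rule for the calls: active = inhibition of 40% or more at the single tested concentration; inactive = the rest.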
Assay: growth inhibitors of isogenic TIM10 control yeast, primary screen, counter-screen for tim10-1 yeast inhibitor project, luminescence, uHTS (AID 463195);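 note: wild-type TIM10 isogenic control strain grown at permissive 25 °C; 0% = DMSO yeast wells and 100% = minimal medium wells without yeast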
Conditions: S. cerevisiae TIM10 strain growth, BacTiter-Glo luminescence, 24 h; at 10 µM; stronger effect = higher value

Compound	inhibition
COc1ccc(CCNC(=O)CSc2nnc(-c3cccc(F)c3)o2)cc1OC	1.74%
CC1(c2ccccc2)NC(=O)N(CC(=O)N2CC(=O)Nc3ccccc32)C1=O (centres undefined)	-7.18%
CNC(=S)NNC(=O)c1oc2nc(-c3ccccc3)cc(-c3ccco3)c2c1N	2.74%
O=C(Nc1ccc(C(F)(F)F)cc1)c1cccc(-n2cnnn2)c1	93% (active)
CC1=C/C(=N\OS(=O)(=O)c2ccccc2)C=CC1=O	69.4% (active)
Cc1ccc(N2C(=O)CC(NCc3ccc4c(c3)OCO4)C2=O)cc1Cl (centres undefined)	9.87%
COC(C[C@H](O)CC(=O)[C@@H](C)OCc1ccccc1)OC	8.38%
COc1cc2cc(CN(CCN3CCCC3)C(=O)Nc3ccccc3Cl)c(=O)[nH]c2cc1OC	1.82%
CCCn1c(C)cc(-c2csc(NC(=O)CCc3nc4ccccc4c(=O)[nH]3)n2)c1C	-24.7%
CCOC(=O)CNC(=O)CSc1ncccc1-c1nc2ccccc2[nH]1	97.9% (active)
Cc1csc(NC(=S)Nc2cccc(Cl)c2)n1	45.7% (active)
O=C(NCCc1ccco1)c1nn(Cc2ccccc2)c(=O)c2ccccc12	2.63%
COC(=O)c1ccc(-n2cnc3ccccc32)nc1	10.4%
CC(C)CC(=O)NC(=S)Nc1ccc(F)cc1F	41.9% (active)
N/C(Cc1ccc([N+](=O)[O-])cc1)=N\OC(=O)C1CCCCC1	56% (active)
COc1ccc(NS(=O)(=O)c2ccc(F)cc2F)cn1	-5.52%
CCCCN(CC)C(=O)CN(C)S(=O)(=O)c1cccc2nsnc12	-12.4%
COc1ccc(-c2oc3ncnc(NCCCO)c3c2-c2ccc(OC)cc2)cc1	17.8%
O=C1CC(N2CCN(c3ccc(F)cc3)CC2)C(=O)N1c1ccccc1 (centres undefined)	-7.52%
C=CCNC(=O)COC(=O)CNC(=O)c1cc(Cl)cc([N+](=O)[O-])c1	-0.359%
CCc1ccc2c(c1)C1(NN=C(c3ccccc3)S1)C(=O)N2 (centres undefined)	41.4% (active)
O=C(OCc1cc2ccccc2[nH]c1=O)c1cccnc1	-6.32%
COCCNC(=S)N(CCc1c(C)[nH]c2ccc(C)cc12)Cc1cccnc1	-1.03%
CCCCn1c(N)c(N(CCOC)C(=O)c2cccc(S(=O)(=O)N3CCCCC3)c2)c(=O)[nH]c1=O	-2.98%
CCCCN(C(=O)/C=C/c1ccco1)c1c(N)n(CC(C)C)c(=O)[nH]c1=O	-1.39%

Compound	inhibition
O=C(Oc1ccc(F)cc1)N1CCOCC1	97.5% (active)
CCC(C)(C)NC(=O)CN(Cc1cccs1)C(=O)CNS(=O)(=O)c1ccc(F)cc1	3.15%
Cc1nc(-c2ccccc2)sc1C(=O)/C=C/N(C)C	7.98%
Cc1ccc2nc(Nc3ncc4c(n3)CC(C)(C)CC4=O)nc(C)c2c1	5.07%
C[C@H](NC(=O)OC(C)(C)C)c1nnc(SCC(=O)Nc2ccc(Br)cc2)o1	9.84%
Cc1ccc2occ(/C=N/NC(=O)c3ccccc3C)c(=O)c2c1	20.6%
Cc1cc(Nc2ccccc2)n(C(=O)c2ccc(N)cc2)n1	57.7% (active)
COc1cccc(NC(=O)CSc2nccn(-c3ccc4c(c3)OCCO4)c2=O)c1	44.8% (active)
CCOC(=O)c1cc(C(=O)Nc2ccc(S(=O)(=O)Nc3ccc(OC)cc3)cc2)nn1C	8.95%
COC(=O)CNC(=O)C(CCSC)NC(C)=O (centres undefined)	-26.2%
COc1ccc(S(=O)(=O)N2CCN(C(=O)NC3CCCCC3)CC2)cc1	-5.18%
CN(C(=O)CN(CCO)CC(=O)N(C)C(C)(C)Cc1ccccc1)C(C)(C)Cc1ccccc1	15.9%
Cn1c(=O)c2c(SCC(=O)NCC3CCCO3)nc(CC(C)(C)C)nc2n(C)c1=O (centres undefined)	20.8%
C=CCn1c2ccccc2c2nnc(SCc3[nH]c(=O)[nH]c3C(=O)CCCCC(=O)OCC)nc21	2.76%
COC(=O)c1onc(-c2c(OC)cc(OC)cc2OC)c1C(=O)OC	6.8%
CN1C(=O)/C(=N/OC(=O)c2ccccc2Br)c2ccccc21	68.9% (active)
CN(C)Cc1c(O)ccc2occ(C(O)c3ccccc3)c12 (centres undefined)	9.39%
O=C(CSCc1ccccc1)Nc1ccccc1	-3.8%
S=C(NNC(=S)NC1CC2C=CC1C2)NC1CC2C=CC1C2 (centres undefined)	11.5%
CCOc1c(OC)cccc1C(=O)NCC1(c2ccccc2)CCCC1	27.6%
O=c1oc2ccccc2c(NC2CCCCC2)c1NS(=O)(=O)c1ccc(Cl)cc1	21.4%
CCCn1nc(C(=O)NNC(=O)CCOc2ccccc2OCC)c2ccccc2c1=O	13.7%
CSCCC(NS(=O)(=O)c1ccc(C)cc1)C(=O)N1CCCC1 (centres undefined)	-9.58%
CCC(C)Cn1c(O)cc2nn(-c3nc4ccccc4s3)c(=O)c-2c1C (centres undefined)	-6.61%
Cc1ccccc1N1CC(C(=O)Nc2nnc(SCCC3OCCO3)s2)CC1=O (centres undefined)	4.72%

Compound	inhibition
N#C/C(=C\c1ccc(O)c(O)c1)C(=O)NCc1ccccc1	-1.33%
Cc1ccc(Nc2nc(C)cc(C)c2C(N)=O)cc1	6.89%
Cc1ccccc1NCC(=O)N/N=C\c1ccc([N+](=O)[O-])s1	56% (active)
CC(=O)c1cnc(-c2ccccc2)s1	12.3%
O=C(NCCN1C(=O)S/C(=C\c2cccnc2)C1=O)c1cccc(OC(F)F)c1	43.2% (active)
CC1=NN(C(N)=S)C(=O)C1N=Nc1cc(Cl)ccc1Cl (centres undefined)	28.1%
COc1cccc(N(CC(=O)NCCSc2ccccn2)S(C)(=O)=O)c1	-1.16%
COc1ccc([N+](=O)[O-])cc1-c1nc2ccccc2nc1-c1ccccc1	12.2%
CC(=C/c1ccccc1)/C=N/NC(=O)c1cc(C)oc1C	9.24%
O=C(CSc1cccc[n+]1[O-])c1ccc(Cl)cc1	1.21%
CCSc1ncnc2c(C#N)c3n(c12)CCCCC3	-29.8%
CCOCCCn1c(SCC(=O)Nc2cc(OC)ccc2OC)nc2ccccc2c1=O	11.4%
Cc1cccc(/C=N/NC(=O)CNc2cccc3ccccc23)n1	8.82%
CCOC(=O)C1Sc2[nH]c(=O)sc2C(c2ccc(Cl)cc2)C1C(=O)OCC (centres undefined)	44.2% (active)
Cc1c(C)c(C)c(S(=O)(=O)NCCc2ccccn2)c(C)c1C	7.03%
COc1cc2ccccc2cc1C(=O)Nc1ccc(NC(=O)c2cccs2)cc1	-34.6%
COC(=O)c1cc(=O)n(-c2c(Cl)cc(C(F)(F)F)cc2Cl)[nH]1	-4.96%
COc1ccc2nc(N3CCN(C(=O)c4ccc([N+](=O)[O-])o4)CC3)sc2c1	43.2% (active)
CN(C)C(=O)CCC(=O)N1CCCCC1C(=O)Nc1ccc(Oc2ccccc2F)cc1 (centres undefined)	3.39%
CSc1ccc(S(=O)(=O)NC2CCCCC2)cc1	5.32%
COc1ccc(-c2cc(C)nc3nc(N)nn23)cc1	9.96%
C=CCC(CC=C)(C(N)=O)c1ccccc1	1.01%
Cc1c(CNCCc2ccccc2)c(C(=O)O)c(C)n1-c1ccccc1	-4.69%
CSC1=N/C(=C\C=C\c2cccs2)C(=O)S1	46.2% (active)
O=C(c1snnc1-c1ccccc1)N1CCOCC1	15.4%

Compound	inhibition
CC(=O)Nc1ccccc1OC(=O)N1CCOCC1	-16.6%
Nc1ccccc1SC(C[N+](=O)[O-])c1ccccc1 (centres undefined)	59.3% (active)
COC(=O)CN(c1cccc(C(C)=O)c1)S(C)(=O)=O	12.6%
COc1ccc(/C=C(\C#N)C(=O)ONC2=NCCCCC2)cc1	48.5% (active)
O=C(Nc1ccc(NC(=O)c2cccs2)cn1)c1ccco1	49.1% (active)
CC(=O)Oc1ccc(N(C(C)=O)S(=O)(=O)c2ccc3ccccc3c2)cc1Br	48.2% (active)
CCc1ccc(S(=O)(=O)N/N=C\c2ccc([N+](=O)[O-])o2)cc1	14.1%
O=C(Nc1ccncc1)Nc1ccc(F)cc1	-4.69%
CN(C)CCN(C(=O)CN1C(=O)c2ccccc2C1=O)c1nc2cc3c(cc2s1)OCCO3	-5.86%
Cc1nc(C)c(-c2nnc(-c3cccc(S(=O)(=O)N(C)C)c3)o2)cc1C(=O)NN	11.6%
Cc1cc(C(=O)CC#N)c(C)n1CC(F)(F)F	-1.63%
CC1CCN(C(=O)c2cc3nc(C4CC4)cc(C(F)(F)F)n3n2)CC1	16.4%
CCc1cccc(NC(=O)C2CCCN(S(=O)(=O)c3ccc4[nH]c(=O)ccc4c3)C2)c1 (centres undefined)	-4.86%
COc1ccc(C(C)(C)C)cc1NC(=O)CCN1C(=O)C2CCCCC2C1=O (centres undefined)	24.4%
O=C(CN1CCSCC1)N/N=C/c1ccc(F)cc1F	-5.91%
COc1nc(NC2CCCCC2)nc(N2CCCCCC2)n1	40% (active)
O=C1C=CC(=O)N1c1ccc(N2CCCCC2)cc1	73.2% (active)
CC1=CC=CN2C1=NC(=O)CC2(C)C(=O)N(CC(=O)NC1CCCC1)c1ccccc1C (centres undefined)	-13.9%
CCOc1ccccc1NC(=S)NC(=O)CCc1ccccc1	11.7%
CN(c1ccc(O)cc1)c1nc(-c2cccnc2)cs1	-2.92%
O=C(Oc1ccc(C(=S)N2CCOCC2)cc1)c1ccc(F)cc1	7.76%
N/C(=N\OC(=O)Nc1ccc(Cl)c(Cl)c1)c1ncc(C(F)(F)F)cc1Cl	71.5% (active)
O=[N+]([O-])c1ccc2nc(-c3ccccn3)[nH]c2c1	13.4%
Cc1ccccc1S(=O)(=O)Cc1ccc(C(=O)NCCN2CCCCC2C)o1 (centres undefined)	-4.28%

— PubChem BioAssay AID463195 (Sanford-Burnham Center for Chemical Genomics, 2010)
